Measured values published in the supplement of paper PMC6555819.

What was measured:
Assay in all cases: PBM binding z-score (relative to random genomic background probes); higher = stronger binding; sequences stand for … in GC…GCGATTGACAGCGTAGAATGAAGG
[1] = test system: PPARg:RXRa DBDmut IVT, anti-RXR (DBD mutation: RXRa K156A/R161A, NR concentration 270 nM, RXRa partner concentration 90 nM)
Summary of the method: (§1)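 Binding z-scores take random background probes as their reference. They come from custom Agilent 4×180K protein-binding microarrays incubated 1 h with ligand-free nuclear receptor dimers, with antibodies against each partner (one per run) detecting binding. Scanned fluorescence was regression-normalized.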

[2] = test system: PPARg:RXRa IVT, anti-PPARg (NR concentration 270 nM, RXRa partner concentration 90 nM)
Summary of the method: as §1

[3] = test system: PPARg DBDmut:RXRa IVT, anti-PPARg (DBD mutation: PPARg1 K132A/R137A, NR concentration 270 nM, RXRa partner concentration 90 nM)
Summary of the method: as §1

[4] = test system: PPARg DBDmut IVT, anti-PPARg (DBD mutation: PPARg1 K132A/R137A, NR concentration 270 nM)
Summary of the method: as §1

[5] = test system: PPARg homodimer (NR concentration 180 nM)
Summary of the method: as §1

[6] = test system: PXR:RXRa (NR concentration 270 nM, RXRa partner concentration 90 nM)
Summary of the method: as §1

[7] = test system: PXR homodimer (NR concentration 270 nM)
Summary of the method: as §1

[8] = test system: RARa:RXR (NR concentration 270 nM, RXRa partner concentration 90 nM)
Summary of the method: as §1

[9] = test system: RARa homodimer (NR concentration 270 nM)
Summary of the method: as §1

[10] = test system: RARb:RXRa (NR concentration 270 nM, RXRa partner concentration 90 nM)
Summary of the method: as §1

[11] = test system: RARb homodimer (NR concentration 270 nM)
Summary of the method: as §1

[12] = test system: RARg:RXRa (NR concentration 270 nM, RXRa partner concentration 90 nM)
Summary of the method: as §1

[13] = test system: RARg homodimer (NR concentration 270 nM)
Summary of the method: as §1

[14] = test system: RXRa DBDmut IVT, anti-RXR (DBD mutation: RXRa K156A/R161A, NR concentration 90 nM)
Summary of the method: as §1

[15] = test system: RXRa homodimer (NR concentration 180 nM)
Summary of the method: as §1

[16] = test system: THRa:RXRa (NR concentration 90 nM, RXRa partner concentration 90 nM)
Summary of the method: as §1

[17] = test system: THRa homodimer (NR concentration 90 nM)
Summary of the method: as §1

[18] = test system: VDR homodimer (NR concentration 270 nM)
Summary of the method: as §1

Sequence	PBM binding z-score [1]	PBM binding z-score [2]	PBM binding z-score [3]	PBM binding z-score [4]	PBM binding z-score [5]	PBM binding z-score [6]	PBM binding z-score [7]	PBM binding z-score [8]	PBM binding z-score [9]	PBM binding z-score [10]	PBM binding z-score [11]	PBM binding z-score [12]	PBM binding z-score [13]	PBM binding z-score [14]	PBM binding z-score [15]	PBM binding z-score [16]	PBM binding z-score [17]	PBM binding z-score [18]
CGTCCAAGGTCATAGGAGGTCAGTGAGGACAGAT	3.74	4.55	1.02	0.649	5.73	6.88	11.7	6.37	3.47	5.29	5.13	6.73	7.15	4.28	6.16	5.22	4.53	5.81
GCTAGCAGGCCATCTGGGTCACTCAATGACGGGC	3	3.48	-0.603	-1.04	0.0368	0.27	-0.407	0.713	-0.51	1.67	1.99	1.2	1.84	-0.462	0.806	1.62	0.249	0.262
GGAACGAGAGCATTCGAGTTGATAGCATGGCGAT	0.00852	-0.503	-0.558	-0.483	-1.19	0.237	-0.766	-0.817	-0.746	-0.633	-1.06	-0.435	-0.276	0.441	-0.118	1.04	-1.57	-0.57
GCTGCTAGGTCTGGTTGGTCAGCTAACGGGTACG	-0.0168	-0.444	-1.29	-0.941	-0.461	-0.762	-0.661	-0.909	-0.893	0.00464	0.178	-0.569	-0.564	-0.198	-0.753	-0.722	-0.243	-0.214
AAAACGAGGGCAATGAGTTGATAGCACGGGTGGC	5.04	3.79	1.2	0.681	0.0756	1.86	4.72	0.593	-0.42	2.18	1.2	1.23	1.6	2.07	1.13	1.31	-0.257	3.26
TAGCCTTGGTCATGGGCCAGTATACCACGCGAAC	-1.28	0.113	-0.568	-0.717	-0.713	-0.329	-0.952	-0.342	-1.21	0.734	0.441	0.368	0.681	-1.32	0.297	-0.147	-0.424	-0.715
TAGCCTAGGTCATGCTGGCCAGTATAGTGTCGGC	1.89	3.11	0.437	-0.89	0.715	1.16	-0.737	2.21	-0.528	3.84	3.02	3.72	4.32	0.579	2.71	3.03	0.898	-0.0948
ATCGAAAGGTCGTGAGGTGAGTGTACAGAAAGGC	0.429	2.63	1.08	0.59	1.74	3.17	0.525	3.97	1.08	4.04	3.06	4.52	4.11	1.26	5.06	3.48	1.71	1.41
ACTCACGGGTCAACGAGGTTATAGCACGCGTATA	1.79	2.88	0.756	1.16	4.09	5.33	4.27	5.51	1.43	4.27	3.5	5.72	4.98	2.83	6.42	4.03	1.03	4.51
GCTAGTTGGTCAGTAAAAGGTCACACACCGGTCG	1.12	2.86	-0.0862	0.91	4.27	4.95	1.3	5.91	3.23	4.19	5.15	5.32	4.87	0.715	5.2	3.52	2.08	1.99
AATACAGGGTCATCGTAGGCCAGAGGACGCACAG	2.45	4.1	1.52	0.83	2	4.85	0.696	4.98	0.699	4.41	3.8	5.78	5.21	3.64	7.03	4.56	1.75	3.53
CCTCGCAGGCCAATCTGGGTCACTCAAGGCTTGA	3.89	4.74	-0.647	-1.36	0.567	1.21	-0.402	1.75	-0.288	1.67	2.37	1.18	1.63	0.29	0.763	3.93	0.712	0.14
TCTGCTAGGTCAGTAGGTCAGCTAACGAGCTGCC	4.75	6.23	0.586	0.0507	0.729	1.3	-0.386	2.58	-1.38	3.79	3.94	4.77	4.67	0.677	2.36	1.93	0.157	-0.0493
GCTGCTAGGTCAGATTGGTCAGCTAACGGGTACG	2.72	2.3	-0.411	-0.686	0.271	0.33	-0.223	0.855	-0.468	3.27	2.58	2.22	3.18	0.569	1.11	1.73	0.354	0.117
ACTAGCAGGCCAAGTTTGGGTCGCTCAAACAAAG	0.683	0.332	-0.842	-0.527	-0.566	-0.33	-0.606	-0.147	-1.09	0.491	0.422	0.182	-0.0192	-0.368	-0.399	0.704	-0.599	-0.503
